The values that follow come from ChEMBL document CHEMBL1961873, “Compounds: GSK PKIS; Assays: Nanosyn kinase panel” (2012).

Each structure is given as a SMILES string.

The target of assay [1] is Sphingosine kinase 1 (Homo sapiens) (UniProt Q9NYA1). The conditions noted are these: at 1 µM.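 Note: mean SPHK1 inhibition value reported from the GSK PKIS kinase panel screen.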
For assay [2], the target named is T1, Sphingosine kinase 2 (Homo sapiens) (UniProt Q9NRA0).
T1 sequence (whole entry): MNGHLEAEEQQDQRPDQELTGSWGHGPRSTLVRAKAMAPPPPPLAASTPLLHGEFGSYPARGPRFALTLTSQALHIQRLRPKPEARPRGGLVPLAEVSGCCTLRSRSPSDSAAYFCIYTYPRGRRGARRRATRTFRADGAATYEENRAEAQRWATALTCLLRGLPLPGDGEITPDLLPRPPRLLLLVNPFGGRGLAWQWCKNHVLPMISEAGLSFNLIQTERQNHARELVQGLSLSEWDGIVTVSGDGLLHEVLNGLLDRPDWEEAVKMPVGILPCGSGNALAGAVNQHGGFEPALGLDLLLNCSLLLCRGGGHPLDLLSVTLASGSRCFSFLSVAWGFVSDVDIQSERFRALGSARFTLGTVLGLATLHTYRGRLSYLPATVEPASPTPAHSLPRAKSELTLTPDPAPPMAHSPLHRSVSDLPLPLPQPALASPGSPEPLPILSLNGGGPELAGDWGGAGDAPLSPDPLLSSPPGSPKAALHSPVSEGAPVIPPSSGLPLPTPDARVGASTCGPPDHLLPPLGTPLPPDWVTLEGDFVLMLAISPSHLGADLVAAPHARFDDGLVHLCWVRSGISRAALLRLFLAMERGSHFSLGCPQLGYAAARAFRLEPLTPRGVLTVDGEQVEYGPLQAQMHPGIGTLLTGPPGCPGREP
The conditions noted are these: at 0.1 µM.

Assay [3] concerns the target T1, Sphingosine kinase 2 (Homo sapiens). Conditions: at 1 µM.
Assay [4] concerns the target Casein kinase II subunit alpha (Homo sapiens) (UniProt P68400). Conditions: at 0.1 µM.
Assay [5] shares this target. Conditions: at 1 µM.
In assay [6] the target is T2, Inhibitor of nuclear factor kappa-B kinase subunit alpha (Homo sapiens) (UniProt O15111).
T2 sequence (whole entry): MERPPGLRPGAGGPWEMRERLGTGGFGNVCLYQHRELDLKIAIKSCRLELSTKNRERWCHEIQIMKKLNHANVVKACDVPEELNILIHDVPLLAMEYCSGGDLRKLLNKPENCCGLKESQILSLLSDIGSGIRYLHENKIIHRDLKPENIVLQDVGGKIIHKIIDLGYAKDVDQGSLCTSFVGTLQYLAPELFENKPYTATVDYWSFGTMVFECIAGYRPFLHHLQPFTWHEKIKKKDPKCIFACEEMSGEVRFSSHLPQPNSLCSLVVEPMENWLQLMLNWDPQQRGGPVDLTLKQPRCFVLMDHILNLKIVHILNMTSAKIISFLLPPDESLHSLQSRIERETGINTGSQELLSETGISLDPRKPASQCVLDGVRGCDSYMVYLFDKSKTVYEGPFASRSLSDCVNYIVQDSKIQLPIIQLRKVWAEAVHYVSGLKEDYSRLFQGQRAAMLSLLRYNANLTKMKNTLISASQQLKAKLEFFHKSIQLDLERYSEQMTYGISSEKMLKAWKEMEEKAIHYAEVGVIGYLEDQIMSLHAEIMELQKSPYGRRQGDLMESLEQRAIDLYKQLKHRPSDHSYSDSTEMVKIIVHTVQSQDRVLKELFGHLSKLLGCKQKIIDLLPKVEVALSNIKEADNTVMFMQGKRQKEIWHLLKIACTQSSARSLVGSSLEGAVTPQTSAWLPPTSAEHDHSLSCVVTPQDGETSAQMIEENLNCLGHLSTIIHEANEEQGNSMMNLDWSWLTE
Conditions: at 0.1 µM.

Assay [7] concerns the target T2, Inhibitor of nuclear factor kappa-B kinase subunit alpha (Homo sapiens). Conditions: at 1 µM.
For assay [8], the target named is T3, Inhibitor of nuclear factor kappa-B kinase subunit beta (Homo sapiens) (UniProt O14920).
T3 sequence (whole entry): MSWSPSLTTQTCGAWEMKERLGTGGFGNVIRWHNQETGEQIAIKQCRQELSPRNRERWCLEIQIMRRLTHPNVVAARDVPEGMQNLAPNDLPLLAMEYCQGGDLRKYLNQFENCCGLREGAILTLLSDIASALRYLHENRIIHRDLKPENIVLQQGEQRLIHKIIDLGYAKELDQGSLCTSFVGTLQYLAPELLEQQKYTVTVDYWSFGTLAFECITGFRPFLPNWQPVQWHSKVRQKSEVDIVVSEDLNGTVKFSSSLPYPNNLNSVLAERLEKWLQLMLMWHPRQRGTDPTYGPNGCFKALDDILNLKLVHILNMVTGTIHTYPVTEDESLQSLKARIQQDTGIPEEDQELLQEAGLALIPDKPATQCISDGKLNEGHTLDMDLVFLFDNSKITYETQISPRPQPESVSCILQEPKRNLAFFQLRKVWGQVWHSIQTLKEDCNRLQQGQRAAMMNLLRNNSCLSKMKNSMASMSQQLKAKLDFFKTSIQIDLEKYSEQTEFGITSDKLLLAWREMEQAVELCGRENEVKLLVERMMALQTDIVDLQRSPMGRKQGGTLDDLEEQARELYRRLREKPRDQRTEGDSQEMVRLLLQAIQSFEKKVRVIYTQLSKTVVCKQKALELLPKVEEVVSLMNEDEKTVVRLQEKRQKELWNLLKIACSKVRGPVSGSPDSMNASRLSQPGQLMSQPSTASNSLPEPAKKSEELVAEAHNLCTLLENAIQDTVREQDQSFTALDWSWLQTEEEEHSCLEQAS
The conditions noted are these: at 0.1 µM.

In assay [9] the target is T3, Inhibitor of nuclear factor kappa-B kinase subunit beta (Homo sapiens). Conditions: at 1 µM.
The target in assay [10] is T4, Inhibitor of nuclear factor kappa-B kinase subunit epsilon (Homo sapiens) (UniProt Q14164).
T4 sequence (whole entry): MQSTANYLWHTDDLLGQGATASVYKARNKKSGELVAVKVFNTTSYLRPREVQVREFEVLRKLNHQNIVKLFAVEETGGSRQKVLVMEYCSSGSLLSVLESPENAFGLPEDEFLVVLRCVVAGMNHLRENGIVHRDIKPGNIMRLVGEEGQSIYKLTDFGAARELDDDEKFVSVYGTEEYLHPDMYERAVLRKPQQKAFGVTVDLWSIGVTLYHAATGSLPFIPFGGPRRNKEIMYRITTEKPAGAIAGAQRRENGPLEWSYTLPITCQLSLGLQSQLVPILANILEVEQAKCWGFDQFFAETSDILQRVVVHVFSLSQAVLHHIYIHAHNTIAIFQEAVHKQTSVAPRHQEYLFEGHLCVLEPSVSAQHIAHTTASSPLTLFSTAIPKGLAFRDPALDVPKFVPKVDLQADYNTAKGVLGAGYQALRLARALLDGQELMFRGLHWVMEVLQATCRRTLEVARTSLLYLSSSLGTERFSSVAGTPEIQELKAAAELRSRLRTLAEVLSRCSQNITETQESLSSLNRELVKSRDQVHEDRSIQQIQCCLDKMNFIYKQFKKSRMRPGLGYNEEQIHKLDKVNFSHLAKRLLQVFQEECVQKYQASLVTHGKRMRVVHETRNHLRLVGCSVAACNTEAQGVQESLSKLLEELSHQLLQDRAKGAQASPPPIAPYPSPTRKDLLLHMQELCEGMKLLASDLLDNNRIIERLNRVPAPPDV
Conditions: at 0.1 µM.

For assay [11], the target named is T4, Inhibitor of nuclear factor kappa-B kinase subunit epsilon (Homo sapiens). Conditions: at 1 µM.
The target of assay [12] is T5, Serine/threonine-protein kinase Nek1 (Homo sapiens) (UniProt Q96PY6).
T5 sequence (whole entry): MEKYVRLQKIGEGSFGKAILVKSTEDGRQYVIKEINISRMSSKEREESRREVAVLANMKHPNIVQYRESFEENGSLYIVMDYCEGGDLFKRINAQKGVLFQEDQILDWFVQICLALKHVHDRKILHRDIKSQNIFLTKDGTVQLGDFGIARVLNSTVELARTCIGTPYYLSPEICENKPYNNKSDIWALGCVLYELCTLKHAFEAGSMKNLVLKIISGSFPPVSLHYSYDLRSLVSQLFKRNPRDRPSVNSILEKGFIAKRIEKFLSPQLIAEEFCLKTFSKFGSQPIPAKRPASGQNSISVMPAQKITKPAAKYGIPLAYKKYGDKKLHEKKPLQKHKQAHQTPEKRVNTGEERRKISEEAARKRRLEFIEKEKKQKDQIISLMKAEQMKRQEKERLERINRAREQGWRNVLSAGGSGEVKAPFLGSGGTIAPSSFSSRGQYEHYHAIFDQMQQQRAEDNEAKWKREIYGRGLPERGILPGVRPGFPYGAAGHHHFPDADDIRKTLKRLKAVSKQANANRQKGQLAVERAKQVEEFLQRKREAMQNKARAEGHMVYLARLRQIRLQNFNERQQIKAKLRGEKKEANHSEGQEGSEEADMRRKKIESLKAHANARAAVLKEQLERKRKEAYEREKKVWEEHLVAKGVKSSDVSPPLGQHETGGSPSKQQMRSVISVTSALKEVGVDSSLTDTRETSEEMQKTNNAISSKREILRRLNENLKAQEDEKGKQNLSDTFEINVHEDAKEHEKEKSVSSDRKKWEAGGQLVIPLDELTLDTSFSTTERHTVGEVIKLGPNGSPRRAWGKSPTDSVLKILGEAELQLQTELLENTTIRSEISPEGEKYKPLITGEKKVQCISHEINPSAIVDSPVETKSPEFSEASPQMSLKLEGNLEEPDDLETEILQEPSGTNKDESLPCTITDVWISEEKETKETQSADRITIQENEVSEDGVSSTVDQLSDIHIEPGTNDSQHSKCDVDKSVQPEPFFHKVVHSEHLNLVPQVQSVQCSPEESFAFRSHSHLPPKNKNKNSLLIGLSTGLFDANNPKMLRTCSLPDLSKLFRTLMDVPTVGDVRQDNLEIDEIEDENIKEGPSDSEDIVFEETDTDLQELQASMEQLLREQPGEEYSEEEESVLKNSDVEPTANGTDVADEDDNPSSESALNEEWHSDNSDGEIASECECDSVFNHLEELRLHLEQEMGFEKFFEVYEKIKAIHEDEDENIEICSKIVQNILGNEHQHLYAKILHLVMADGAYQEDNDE
The conditions noted are these: at 0.1 µM.

The target of assay [13] is T5, Serine/threonine-protein kinase Nek1 (Homo sapiens). The conditions noted are these: at 1 µM.
Assay [14] has as its target T6, Serine/threonine-protein kinase Nek2 (Homo sapiens) (UniProt P51955).
T6 sequence (whole entry): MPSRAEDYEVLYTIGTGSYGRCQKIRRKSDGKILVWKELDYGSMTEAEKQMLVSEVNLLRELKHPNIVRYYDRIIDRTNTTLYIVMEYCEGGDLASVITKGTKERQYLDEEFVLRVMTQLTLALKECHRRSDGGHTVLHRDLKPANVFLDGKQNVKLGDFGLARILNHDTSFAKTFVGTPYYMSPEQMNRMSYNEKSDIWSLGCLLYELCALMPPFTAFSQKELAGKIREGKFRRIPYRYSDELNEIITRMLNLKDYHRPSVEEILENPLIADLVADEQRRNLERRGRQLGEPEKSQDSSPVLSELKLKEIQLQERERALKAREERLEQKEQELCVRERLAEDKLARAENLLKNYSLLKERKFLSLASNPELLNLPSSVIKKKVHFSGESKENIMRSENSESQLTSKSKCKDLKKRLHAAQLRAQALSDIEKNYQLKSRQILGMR
The conditions noted are these: at 0.1 µM.

Assay [15] addresses T6, Serine/threonine-protein kinase Nek2 (Homo sapiens). The conditions noted are these: at 1 µM.
Assay [16] deals with Serine/threonine-protein kinase Nek6 (Homo sapiens) (UniProt Q9HC98). Conditions: at 0.1 µM.
Sequence of Serine/threonine-protein kinase Nek6 (Homo sapiens) (Q9HC98 whole entry): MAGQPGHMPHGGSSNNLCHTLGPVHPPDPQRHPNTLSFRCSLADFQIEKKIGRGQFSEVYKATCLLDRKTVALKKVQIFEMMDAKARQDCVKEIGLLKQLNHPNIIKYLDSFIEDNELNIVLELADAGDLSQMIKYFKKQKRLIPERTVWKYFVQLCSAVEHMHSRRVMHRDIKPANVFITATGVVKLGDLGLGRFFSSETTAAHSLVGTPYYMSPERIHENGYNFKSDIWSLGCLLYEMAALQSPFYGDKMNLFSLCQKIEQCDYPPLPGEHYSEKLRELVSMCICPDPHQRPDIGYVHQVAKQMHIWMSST
Assay [17] shares this target. The conditions noted are these: at 1 µM.
The target of assay [18] is Serine/threonine-protein kinase Nek7 (Homo sapiens) (UniProt Q8TDX7). Conditions: at 0.1 µM.
Sequence of Serine/threonine-protein kinase Nek7 (Homo sapiens) (Q8TDX7 whole entry, looked up): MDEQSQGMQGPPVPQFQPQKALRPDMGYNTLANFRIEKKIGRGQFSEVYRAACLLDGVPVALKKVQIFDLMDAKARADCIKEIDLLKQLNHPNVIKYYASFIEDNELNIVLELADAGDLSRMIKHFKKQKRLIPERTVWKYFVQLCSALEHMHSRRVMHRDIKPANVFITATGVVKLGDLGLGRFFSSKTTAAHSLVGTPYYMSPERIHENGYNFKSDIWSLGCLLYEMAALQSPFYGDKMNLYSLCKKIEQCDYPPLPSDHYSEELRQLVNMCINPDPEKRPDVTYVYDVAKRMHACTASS
Assay [19] shares this target. The conditions noted are these: at 1 µM.
Assay [20] concerns the target T7, Serine/threonine-protein kinase Nek9 (Homo sapiens) (UniProt Q8TD19).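 Note: reported value is the mean percent inhibition of NEK9.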
T7 sequence (whole entry): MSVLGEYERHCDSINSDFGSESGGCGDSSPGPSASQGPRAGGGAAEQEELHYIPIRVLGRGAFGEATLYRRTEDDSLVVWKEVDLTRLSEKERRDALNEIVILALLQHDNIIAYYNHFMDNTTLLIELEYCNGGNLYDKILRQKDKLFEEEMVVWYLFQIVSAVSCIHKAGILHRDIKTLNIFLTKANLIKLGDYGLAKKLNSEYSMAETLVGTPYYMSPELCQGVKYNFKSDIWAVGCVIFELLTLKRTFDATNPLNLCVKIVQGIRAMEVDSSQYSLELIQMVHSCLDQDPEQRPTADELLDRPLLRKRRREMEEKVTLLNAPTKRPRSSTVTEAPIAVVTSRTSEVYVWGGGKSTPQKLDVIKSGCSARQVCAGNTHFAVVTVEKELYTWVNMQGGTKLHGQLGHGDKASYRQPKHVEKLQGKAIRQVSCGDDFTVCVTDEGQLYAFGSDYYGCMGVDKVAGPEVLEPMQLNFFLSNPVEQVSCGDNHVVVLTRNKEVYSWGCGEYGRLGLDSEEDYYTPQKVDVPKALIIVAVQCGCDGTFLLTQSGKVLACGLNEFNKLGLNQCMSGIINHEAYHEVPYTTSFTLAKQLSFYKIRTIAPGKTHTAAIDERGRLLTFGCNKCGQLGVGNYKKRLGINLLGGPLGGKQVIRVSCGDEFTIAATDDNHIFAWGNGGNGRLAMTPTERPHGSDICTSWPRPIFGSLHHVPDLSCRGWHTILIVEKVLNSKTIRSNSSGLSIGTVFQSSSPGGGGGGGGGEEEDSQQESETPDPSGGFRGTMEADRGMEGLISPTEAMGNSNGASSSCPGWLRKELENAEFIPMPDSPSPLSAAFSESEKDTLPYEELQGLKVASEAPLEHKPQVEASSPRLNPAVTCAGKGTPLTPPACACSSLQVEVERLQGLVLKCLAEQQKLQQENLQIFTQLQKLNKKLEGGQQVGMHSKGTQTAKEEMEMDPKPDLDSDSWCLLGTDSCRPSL
The conditions noted are these: at 0.1 µM.

Sequence of Casein kinase II subunit alpha (Homo sapiens) (P68400 whole entry, looked up): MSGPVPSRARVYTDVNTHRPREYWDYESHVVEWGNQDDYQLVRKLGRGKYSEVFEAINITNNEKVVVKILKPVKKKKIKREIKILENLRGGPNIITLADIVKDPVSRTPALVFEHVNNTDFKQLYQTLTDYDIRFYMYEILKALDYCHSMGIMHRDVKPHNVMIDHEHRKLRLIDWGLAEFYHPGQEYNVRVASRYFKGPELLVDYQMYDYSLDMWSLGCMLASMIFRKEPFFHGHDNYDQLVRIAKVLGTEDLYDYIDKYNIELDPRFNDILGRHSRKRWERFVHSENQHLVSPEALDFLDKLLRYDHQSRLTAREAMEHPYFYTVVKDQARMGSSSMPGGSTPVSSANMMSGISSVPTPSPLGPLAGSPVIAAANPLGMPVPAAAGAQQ
Sequence of Sphingosine kinase 1 (Homo sapiens) (Q9NYA1 whole entry): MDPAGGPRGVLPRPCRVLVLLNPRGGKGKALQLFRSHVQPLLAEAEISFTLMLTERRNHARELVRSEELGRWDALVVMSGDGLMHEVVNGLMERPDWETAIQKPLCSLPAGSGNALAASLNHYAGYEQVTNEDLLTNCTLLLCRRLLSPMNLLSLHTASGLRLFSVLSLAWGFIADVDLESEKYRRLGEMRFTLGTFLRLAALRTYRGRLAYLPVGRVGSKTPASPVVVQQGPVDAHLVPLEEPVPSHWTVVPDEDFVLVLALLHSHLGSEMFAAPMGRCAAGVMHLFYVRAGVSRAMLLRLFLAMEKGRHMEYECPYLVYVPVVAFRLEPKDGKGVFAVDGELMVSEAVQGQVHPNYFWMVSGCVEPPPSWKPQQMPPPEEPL

As to `COc1ccc2c(-c3ccnc(Nc4cccc(OC(F)(F)F)c4)n3)cnn2n1`, the inhibition in assay [1] is -1.74%; in assay [2] it was 1.81%; in assay [3], -2.35%; in assay [4], 4%; in assay [5], 20%; in assay [6], 4.59%. The inhibition in assay [7] is 7.22%; in assay [8], 3.15%; in assay [9], 6.88%; in [10], 9.38%; in [11] it was 26.7%; in assay [12], 3.61%. Further, the inhibition was found to be 6.35% in assay [13]; 5.13% in assay [14]; 4.77% in assay [15]; 3.21% in [16]; 4.5% in assay [17]; 3.37% in assay [18]. Besides, the inhibition in assay [19] was found to be 4.57%; in assay [20], 5.79%.

For orientation: inhibition means the relative decrease from the control value, in per cent.
